Mtb BioA inh: inhibitors of Mycobacterium tuberculosis BioA enzyme; purified M. tuberculosis BioA enzyme, plate reader; inhibition, % at 9.99 µM; hit rate 0.096% among 360,000; in the data active = inhibition above about 40%
FBA Mtb inh: Mtb fructose-bisphosphate aldolase inhibition. P9WQA3. purified M. tuberculosis FBA, fluorescence read-out. inhibition, % at 1 µM. hit rate 2.3% among 360,000; in the data active = inhibition above about 27%;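 also: 0% = vehicle and 100% = reference inhibitor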
GDH-TPI counter: GDH-TPI coupled enzyme inhibition counter-screen | hit rate 1.2% among 360,000 | inhibition, % at 4.8 µM | GDH-TPI coupled enzyme counterscreen, NADH absorbance; in the data active = inhibition above about 30%;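 also: 0% = DMSO wells and 100% = wells lacking the enzyme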
Rv3671c protease: inhibitors of M. tuberculosis serine protease Rv3671c | P9WHR9 | hit rate 0.048% among 320,000 | inhibition, % at 5.96 µM; in the data active = inhibition above about 38%;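 also: extracellular domain of Rv3671c used as enzyme; 0% = enzyme with DMSO and 100% = no enzyme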
Target sequence (P9WHR9 whole entry, looked up, the tested form may be a part): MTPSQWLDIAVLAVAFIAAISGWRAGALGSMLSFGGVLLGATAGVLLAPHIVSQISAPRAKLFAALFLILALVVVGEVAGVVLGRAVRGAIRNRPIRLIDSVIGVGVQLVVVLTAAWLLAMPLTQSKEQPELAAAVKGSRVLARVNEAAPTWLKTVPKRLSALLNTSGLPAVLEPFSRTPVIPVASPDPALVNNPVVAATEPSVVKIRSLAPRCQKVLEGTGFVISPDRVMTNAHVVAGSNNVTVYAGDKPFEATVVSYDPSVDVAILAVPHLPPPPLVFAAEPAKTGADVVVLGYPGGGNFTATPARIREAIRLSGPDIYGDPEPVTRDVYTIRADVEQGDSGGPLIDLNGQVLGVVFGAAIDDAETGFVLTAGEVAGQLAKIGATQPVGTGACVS
FadD28 FP inh: inhibitors of Mycobacterium tuberculosis FadD28 bisubstrate binding. FadD28 bisubstrate probe binding, fluorescence polarization. inhibition, % at 12.5 µM. hit rate 0.22% among 360,000. AID 588549; in the data active = inhibition above about 8.5%, passing the limit was not always enough
* marks the source's active call; other numbers are inactive results; . = no result shown; + = active, no number. Most compounds without a hit are left out; they make up all but 3% or so of the library.

SMILES	Mtb BioA inh	FBA Mtb inh	GDH-TPI counter	Rv3671c protease	FadD28 FP inh
Cc1cc(N/N=C2/CCCc3ccccc32)nc2ccccc12	0	5	-4	3	-3
O=[N+]([O-])c1c(Nc2ccccc2O)cc(N2CCOCC2)c2nonc12	-1	-15	32*	-4	-1
COc1cc(/C=C/C2=NNC(=O)CC2)cc(OC)c1OC	0	8	45*	3	0
CO[C@@H]1CC[C@@H]2CCOc3c(C#N)cccc3C(=O)N(C)[C@@H](C)C(=O)N(C)C[C@H]1O2	-1	.	.	.	.
C[C@H]1CN([C@@H](C)CO)C(=O)c2cccc(NC(=O)c3nc4ccccc4s3)c2O[C@@H]1CN(C)C(=O)Nc1ccc(F)cc1	0	.	.	.	.
O=C(C[C@@H]1CC[C@@H](NC(=O)C2CC2)[C@H](CO)O1)Nc1ccccc1	-1	.	.	.	.
c1ccc(-c2nc3nc4ccccc4nc3n2Cc2ccco2)cc1	3	3	26	-9	-4
COc1ccc(NC(=O)Nc2cccc3c2O[C@H](CN(C)S(=O)(=O)c2ccc(C)cc2)[C@@H](C)CN([C@H](C)CO)C3=O)cc1	-3	.	.	.	.
CCC[C@@H](NS(=O)(=O)c1ccc(C)cc1)C(=O)Oc1ccc2c3c(c(=O)oc2c1)CCC3	.	+	13	-8	-1
CNC(=O)COC(=O)c1ccc(-c2nc3ccccc3s2)s1	.	19	57*	4	0
C[C@H](CO)N1C[C@H](C)[C@H](CN(C)C(=O)Nc2ccccc2)OCCCC[C@H](C)Oc2ccc(NC(=O)NC3CCCCC3)cc2C1=O	-2	.	.	.	.
COc1ccc2cc(-c3ccccc3)c(=O)oc2c1	0	+	30	4	-1
C[C@@H]1CN([C@H](C)CO)C(=O)Cc2cc(NC(=O)Cc3cn(C)c4ccccc34)ccc2O[C@@H]1CN(C)S(=O)(=O)c1ccc(F)cc1	-1	.	.	.	.
O=S(=O)(N[C@@H]1CC[C@@H](CCn2cc(-c3ccccn3)nn2)O[C@H]1CO)c1cccc(Cl)c1	6	.	.	.	.
O=C(NCC(=O)N(Cc1cccs1)C(C(=O)NC1CCCC1)c1cccnc1)c1ccco1 (stereo unspecified)	-2	117*	-3	-2	-2
CCN(CC)c1ccc(C(NC(C)=O)NC(C)=O)cc1	0	-2	2	3	-4
Cc1c(-c2ccccc2)c(=O)oc2ccc(O)cc12	0	4	13	-2	-2
Cc1ccc(/C=C2\C(=N)N3N=C(CC(=O)N4CCOCC4)SC3=NC2=O)o1	-5	5	45*	-3	1
Fc1ccc(-c2nc3nc4ccccc4nc3n2Cc2ccco2)cc1	0	-3	40*	-6	-4
C[C@@H]1CN([C@H](C)CO)C(=O)c2cc(NC(=O)C3CCCCC3)ccc2O[C@@H](C)CCCCO[C@@H]1CN(C)Cc1ccc(Cl)c(Cl)c1	-4	.	.	.	.
CCC(=O)Nc1nnc(/C=C/c2ccc(OC)cc2)s1	.	-12	43*	8	-5
N=c1c(C(=O)NCC2CCCO2)cc2c(=O)n3ccccc3nc2n1Cc1ccccc1Cl (stereo unspecified)	-2	166*	6	-2	-2
NC(=O)c1ccccc1N=Cc1cccnc1	.	20	0	4	-3
C[C@@H]1CN([C@@H](C)CO)C(=O)c2ccccc2-c2ccccc2CO[C@H]1CN(C)S(=O)(=O)c1cccc(F)c1	1	.	.	.	.
CC1CC(C)CN(C(=O)COC(=O)c2ccc(Cl)nc2)C1 (stereo unspecified)	-1	1	-3	.	-1
SMILES	Mtb BioA inh	FBA Mtb inh	GDH-TPI counter	Rv3671c protease	FadD28 FP inh
CCCn1c(=O)[nH]c(=O)c2c1nc(-c1ccc(C#N)cc1)n2CCOC	4	+	-2	4	-3
NC(=S)N/N=C/c1ccccc1OCc1cccc(Cl)c1	0	-1	41*	-2	-1
Cc1ccc(CSCCNC(=O)c2ccc(N(C)S(=O)(=O)c3ccccc3)cc2)cc1	.	-2	8	-40	8.8*
N=C1SCC(=O)N1c1ncc(Cc2ccc(F)cc2)s1	2	1	31*	0	0
O=C(NCCC1=CCCCC1)c1ccc(=O)oc1	8	-2	52*	4	-1
CCc1c(C)c2ccc(O)c(CN(C)C)c2oc1=O	1	+	18	2	-2
N#CCc1ccc(NC(=O)/C=C/c2ccc([N+](=O)[O-])o2)cc1	-1	-1	34*	.	0
C[C@H]1CN([C@@H](C)CO)C(=O)c2cc(NC(=O)c3ccncc3)ccc2O[C@H]1CN(C)C(=O)Nc1ccc(C(F)(F)F)cc1	0	.	.	.	.
COc1ccc2oc(C(=O)OCC(=O)N(Cc3ccccc3)C(C)C)c(C)c2c1	.	17	5	-6	-3
N=c1c(C(=O)NCc2ccco2)cc2c(=O)n3ccccc3nc2n1CCc1ccccc1	.	126*	9	-4	-2
CC(=O)Nc1ccc(S(=O)(=O)Nc2nc3ccccc3nc2Cl)cc1	.	-1	-3	3	-5
O=C(N/N=C/c1ccco1)c1cc(-c2cccc(Br)c2)nc2ccccc12	0	-1	41*	-3	-1
O=C(NN=Cc1ccc(F)c(F)c1)c1ccc(NS(=O)(=O)c2cccs2)cc1	.	0	46*	-1	-3
Cc1ccc(S(=O)(=O)N(C)C[C@@H]2Oc3c(cccc3N(C)C)C(=O)N([C@H](C)CO)C[C@H]2C)cc1	1	.	.	.	.
C/C(=N\n1c(C)nc2ccccc2c1=O)c1ccc(N)cc1	-1	0	35*	-2	-3
Cn1cc(C(=O)C(=O)N2CCOCC2)c2ccccc21	-1	-2	31*	6	-1
N#C/C(=C1/CCCCCN1)c1nc2ccccc2[nH]1	-1	-3	39*	13	-3
CCCC(=O)Nc1ccc2c(c1)OC[C@@H](C)N(Cc1nccs1)C[C@@H](C)[C@H](OC)CN(C)C2=O	-1	.	.	.	.
Oc1ccc(-c2nc(-c3ccc(F)cc3)c(-c3ccncc3)[nH]2)cc1	1	2	19	-1	1
CN(CCNC(=O)c1cc2c(=O)n(C)c3ccccc3c2n1C)Cc1ccccc1	0	4	5	6	-3
CSc1nc2nc(Cl)c(Cl)nc2[nH]1	-1	+	37*	.	-3
CC(C)n1nc(C(=O)Oc2ccc(Cl)cc2)c2ccccc2c1=O	-1	2	7	-2	0
O=S(=O)(c1cccs1)N1CN(Cc2cccs2)c2nc3ccccc3nc21	.	103*	17	-21	2
Cc1ccc2nc(-c3ccc(NS(=O)(=O)c4ccccc4)cc3)sc2c1	.	+	12	-20	-3
O=C(/C=C/c1ccc([N+](=O)[O-])cc1)Nc1cccc(S(=O)(=O)NC2=NCCCCC2)c1	.	3	41*	2	-1
COc1ccc2c(=O)cc(CO)oc2c1	0	2	6	9	-1
C[C@@H]1CN([C@H](C)CO)C(=O)CCCn2cc(nn2)CO[C@H]1CN(C)Cc1ccc(C(F)(F)F)cc1	-2	.	.	.	.
COc1ccc(/C=N/Nc2cc(C)nc(N)n2)cc1	1	-1	35*	11	-1
